AmpC det inh – blocks E. coli AmpC beta-lactamase in presence of detergent; P00811; AID 584; Potency, µM (highest dose often 28.7 µM), for the others: top-dose activity change, negative = inhibition; 0.09% of 71,000 active; purified AmpC, nitrocefin hydrolysis with detergent; active means well fitted curve in the direction sought with a large enough effect; inconclusive means small, poorly fitted or top-dose-only effect; further: on the % scale 0 is the no-effect control and ±100 the full control effect
Target sequence (P00811 whole entry, looked up): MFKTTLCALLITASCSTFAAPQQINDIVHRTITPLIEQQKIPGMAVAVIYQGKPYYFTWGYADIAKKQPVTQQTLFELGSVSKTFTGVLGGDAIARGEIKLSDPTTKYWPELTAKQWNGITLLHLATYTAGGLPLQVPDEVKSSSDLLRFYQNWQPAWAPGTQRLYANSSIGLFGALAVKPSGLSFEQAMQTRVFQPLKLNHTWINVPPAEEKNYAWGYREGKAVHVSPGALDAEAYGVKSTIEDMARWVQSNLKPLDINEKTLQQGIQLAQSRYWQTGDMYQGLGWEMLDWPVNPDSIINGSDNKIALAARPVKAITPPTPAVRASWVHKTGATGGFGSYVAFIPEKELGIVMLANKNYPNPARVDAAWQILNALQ
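E. coli AmpC (5.3 nM) in 20 mM phosphate pH 7.0 with 0.01% Triton X-100, preincubated 15 min RT with compound; nitrocefin (2 uL of 800 uM stock) hydrolysis followed by 480 nm absorbance every 20 s over 4 min.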
SmPrx2 inh – blocks S. mansoni peroxiredoxin 2 enzymatic activity | S. mansoni Prx2 activity coupled to TGR/GSH (TGR is thioredoxin glutathione reductase), NADPH fluorescence loss, qHTS | Potency, µM | 0.07% of 65,000 active
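qHTS, coupled TGR/Prx2 format; 15 min compound preincubation at RT; reaction started with H2O2 (2.5 mM aliquot); kinetic NADPH fluorescence decrease, ex 365/em 450 nm.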
AmpC nodet inh – inhibitors of E. coli AmpC beta-lactamase without detergent; P00811; AmpC nitrocefin hydrolysis, absorbance 480 nm, no detergent; Potency, µM (series often up to 28.7 µM), for inactives: top-dose activity change, negative = inhibition; 1.8% of 71,000 active; AID 585; further: % of control where 0% means no effect
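Enzyme, pH 7.0 phosphate. Compound titrations were pre-incubated with AmpC for 15 min at room temperature before nitrocefin (stock 800 uM) addition; product formation was recorded at 480 nm every 20 s for 4 min.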
LT uptake inh – inhibitors of anthrax lethal toxin internalization; Cells, anthrax lethal toxin internalization, FRET ratio (460/530); Potency, µM (doses to about 40 µM), for the others: top-dose activity change, negative = inhibition, most hits filed as inhibitors; 0.67% of 70,000 active; further: on the % scale 0 is the no-effect control and ±100 the full control effect; nearly all actives have a fitted effect of over 50% in size
The depositor's hits bear a star; ? = inconclusive; / = no result shown; ! = not confirmed by another sample; [ ] = another dose, or the depositor's remark. An excerpt weighted towards active compounds, which were near 2.6% of everything screened. Unless noted, the call rests on the fitted dose curve. Potency means the concentration at half of the fitted maximal effect.

SMILES | AmpC det inh | SmPrx2 inh | AmpC nodet inh | LT uptake inh
O=c1[nH]c2ccccc2n1CCCSCCCn1c(=O)[nH]c2ccccc21 | -2.6% | >57 | 27.4% | ?
COCC(=O)N1CCC2(CCCN(c3ccncc3)C2)CC1 | -1.2% | >57 | 3.9% | 3.8%
C[C@@H](CCC(=O)O)C(=O)O | -1.2%[5.75 µM] | >57 | 10.1%[5.75 µM] | -8.6%[8 µM]
CO/N=C(\C(=O)N[C@@H]1C(=O)N2C(C(=O)O)=C(COC(C)=O)CS[C@@H]12)c1csc(N)n1 | 1.26µM* | >57 | 1.26µM*! | 3.1%[3.58 µM]
Cc1ccccc1-c1ccc2ncnc(N(C)C)c2c1 | 5.8% | >57 | 77.2% | -18.1%
CC1(C)S[C@@H]2[C@H](NC(=O)[C@@H](N)c3ccccc3)C(=O)N2[C@H]1C(=O)O[C@H]1OC(=O)c2ccccc21 | ? | >57 | 0.0398µM* | -7.0%[3.58 µM]
Oc1ccc(Br)cc1/C=N/n1cnc2ccccc21 | 0.3% | >57 | 15.8µM*[single pt active] | -31.2%
Cc1ccc(S(=O)(=O)C2(C(=O)Nc3cccnc3)CC2)cc1 | 13.8% | >57 | 3.98µM*[single pt active] | -8.5%
CCc1ccccc1N1CSC2=C(C#N)C(c3ccccc3F)CC(=O)N2C1 (centres undefined) | 1.9% | / | 12.6µM*[single pt active] | -1.3%
CN1CCN(CC(=O)N2c3ccccc3Sc3cc4ccccc4cc32)CC1 | -0.8%[5.75 µM] | >57 | 51.6%[5.75 µM] | -6.8%[8 µM]
COc1cc(NC(=O)C2CCC(CNc3c(N4CCCCC4)c(=O)c3=O)CC2)cc(OC)c1 (centres undefined) | 13.0% | >57 | 3.98µM*[single pt active] | ?
CC[C@@H](C)[C@H](NC(=O)OC(C)(C)C)c1nnc(S(=O)(=O)Cc2cc(C)ccc2C)o1 | ? | >57 | ? | ?
O=C(NCc1cccnc1)C1c2ccccc2C(=O)N1C1CCCC1 (centres undefined) | 13.7% | >57 | 3.98µM*[single pt active] | -4.5%
CCOC(=O)N1CCC(NC(=O)c2ccc(CS(=O)(=O)c3ccc(OC)cc3)o2)CC1 | 13.2% | >57 | 3.98µM*[single pt active] | 6.6%
Nc1cc(Cl)c(NC2=NCCN2)c(Cl)c1 | -1.4% | >57 | 1.0% | -3.7%
C=Cc1ccccc1 | 14.3% | / | -6.5% | -6.6%
C[C@@H](SCc1ccccc1)C(=O)O | -1.8%[5.75 µM] | >57 | -5.9%[5.75 µM] | -1.7%[8 µM]
O=C(C1CCCN(S(=O)(=O)c2cccs2)C1)N1CCC(N2CCCCC2)CC1 (centres undefined) | 30.5% | >57 | 3.98µM*[single pt active] | 7.8%
Cc1nn2c(=O)cc(CSc3nc4ccccc4[nH]3)nc2s1 | 13.1% | >57 | 3.98µM*[single pt active] | 7.7%
CN1CCN(c2cc3c(c4c2[nH]c2ccccc24)C(=O)CC(C)(C)C3)CC1 | 12.1% | >57 | 3.16µM*[single pt active] | ?
CCCNC(=O)C(Cc1ccccc1)NS(=O)(=O)c1ccc2c(c1)CCC(=O)N2 (centres undefined) | 12.7% | >57 | 3.98µM*[single pt active] | -13.7%
N[C@H](C(=O)N[C@@H]1C(=O)N2C(C(=O)O)=C(Cl)CS[C@@H]12)c1ccccc1 | -5.7%[12.8 µM] | >57 | -10.6%[12.8 µM] | 8.3%[3.58 µM]
CCOc1ccc(NC(=O)c2nnn(CC(=O)Nc3ccccc3OC)c2N)cc1 | 4.9% | >57 | 11.8% | -2.3%
CCCn1c(-c2ccc(F)cc2)nc2c(NCC(C)(C)CN(C)C)nc(C)nc21 | 6.5% | / | 56.3% | -9.3%
Cc1ccc(CNC(=O)[C@H](C)[C@H]2C[C@]2(C)[C@H](NC(=O)OCc2ccccc2)c2ccccc2)c(F)c1F | -6.5% | >57 | 0.3% | ?
SMILES | AmpC det inh | SmPrx2 inh | AmpC nodet inh | LT uptake inh
N#C/C(C(=O)c1ccccc1)=C1/SC=C(N)N1c1ccccc1 | 11.0% | >57 | 12.6µM* | -29.2%
CCNc1sc(C(=O)c2cccs2)c(N)c1-c1nc2ccccc2s1 | 8.6% | >57 | 0.02µM* | ?
CN1CCN(CCCN2c3ccccc3Sc3ccc(C(F)(F)F)cc32)CC1 | 0.1%[5.75 µM] | >57 | 29.3%[5.75 µM] | 10µM*!
Cc1cc(C(=O)CSc2nc3ccccc3[nH]2)c(C)n1C | -3.1% | >57 | -1.9% | -8.0%
CCOC(=O)C1Cn2c(nc3c(c2=O)C2(CCCC2)Cc2ccccc2-3)S1 (centres undefined) | -3.7% | / | 71.4% | ?
COc1ccccc1N1CCN(CCCNC(=O)Nc2ccccc2)CC1 | -2.7% | >57 | 18.0% | /
CCCC[C@@H]1C[C@H]1C(NC(=O)c1ccccc1)c1ccc(-c2ccccc2)cc1 (some centres undefined) | -1.3% | >57 | -12.5% | -5.2%
O=C(O)[C@H]([C@H]1NCCS1)N1Cc2ccccc2C1 | -4.4%[5.75 µM] | / | 7.3%[5.75 µM] | -5.2%[8 µM]
O=C(c1ccc(NC2=NC3CS(=O)(=O)CC3S2)cc1)N1CCN(C(=O)c2ccco2)CC1 (centres undefined) | 11.6% | >57 | 3.98µM*[single pt active] | -4.8%

Screening results (PubChem BioAssay)
